# Source: PubChem BioAssay (several laboratories)
# An excerpt weighted towards active compounds, which were near 1.1% of everything screened.
# APOBEC3G inh: inhibitors of human APOBEC3G DNA deaminase; recombinant A3G, ssDNA deamination FAM/TAMRA fluorescence; inhibition, % at 20 µM; 330,000 compounds, 0.28% hits;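 active = inhibition of at least 40% at 20 µM, with no more than 30% in the related APOBEC3A deaminase screen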;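 note: plate controls were DMSO wells with A3G for no effect and wells lacking A3G enzyme for full effect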
# Target sequence (Q9HC16 whole entry, looked up): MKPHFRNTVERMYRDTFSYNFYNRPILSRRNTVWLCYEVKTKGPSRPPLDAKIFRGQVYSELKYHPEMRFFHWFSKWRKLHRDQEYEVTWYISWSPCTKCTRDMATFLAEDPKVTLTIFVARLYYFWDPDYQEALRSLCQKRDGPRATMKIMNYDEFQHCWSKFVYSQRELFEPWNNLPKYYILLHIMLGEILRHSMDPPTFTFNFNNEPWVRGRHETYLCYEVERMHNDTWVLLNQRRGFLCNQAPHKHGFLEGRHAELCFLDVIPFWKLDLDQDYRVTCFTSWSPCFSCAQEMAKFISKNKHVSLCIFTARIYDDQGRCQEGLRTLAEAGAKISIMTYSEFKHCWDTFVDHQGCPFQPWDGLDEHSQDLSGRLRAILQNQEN
# Bfl-1 A1 inh: inhibitors of the anti-apoptotic protein A1, read as caspase activation | caspase activation, % (test concentration not listed) | AID 2462 | 330,000 compounds, 0.066% hits | MEF A1-2A-BIM cells, Caspase-Glo 3/7 luminescence, 3 h; percent of clofoctol response, vehicle zero;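 active = over half of replicate activation scores above 10%, or exactly half above 10 with the replicate mean above 10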
# A3A deaminase: human APOBEC3A DNA deaminase inhibition; P31941; inhibition, % at 20 µM; 330,000 compounds, 0.41% hits; AID 493011; recombinant A3A, FAM/TAMRA ssDNA deamination fluorescence;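 active = at least 40% inhibition at 20 µM here, with at most 30% in a related deaminase screen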;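 note: plate controls were A3A with DMSO for no effect and wells lacking A3A enzyme for full effect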
# Target sequence (P31941 whole entry, looked up): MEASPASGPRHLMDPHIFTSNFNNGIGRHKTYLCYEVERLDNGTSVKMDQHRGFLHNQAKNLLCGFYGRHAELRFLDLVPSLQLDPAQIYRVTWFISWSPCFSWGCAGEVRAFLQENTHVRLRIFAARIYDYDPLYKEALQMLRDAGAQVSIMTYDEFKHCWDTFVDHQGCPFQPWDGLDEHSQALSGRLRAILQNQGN
# MIN6 prolif: inducers of beta-cell replication in MIN6 cells; AID 2380; MIN6 cells proliferation, ATPlite luminescence, 48 h; cells starved in 0.2% serum; 100% = growth in 10% serum; 330,000 compounds, 0.29% hits; proliferation, % at 10 µM;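 active = compounds whose signal lies at least 3.5 SD above the mean of all wells on their plate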;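 note: 0% = DMSO-treated cells in low-serum medium and 100% = 10% serum control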
# APOBEC3A confirm: APOBEC3A (human) deaminase inhibition, confirmed. shares compounds with A3A deaminase. recombinant A3A, ssDNA deaminase UDG fluorescence assay. inhibition, % at 20 µM. 1,400 compounds, 63% hits;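 active = inhibition reaching a set limit, 80% of the first screen's cutoff, at 20 µM in any replicate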;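 note: plate controls were DMSO wells with A3A for no effect and wells lacking A3A enzyme for full effect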
# UDG A3A counter: UDG inhibition in APOBEC3A counter-screen; inhibition, % at 20 µM; shares compounds with A3A deaminase; UDG counterscreen, FAM/TAMRA uracil oligo fluorescence; 1,000 tested, under 10 active; call rule not given here
# * = called active by the depositor; x = no result shown.
SMILES,APOBEC3G inh,Bfl-1 A1 inh,A3A deaminase,MIN6 prolif,APOBEC3A confirm,UDG A3A counter
CC1CN(S(=O)(=O)c2cccc(C(=O)Nc3cc(Cl)ccc3N3CCOCC3)c2)CC(C)O1 (stereo not drawn),-7,1,-1,-5,x,x
C[n+]1cccc(C2C(C#N)=C(N)Oc3c2ccc2ccccc32)c1 (stereo not drawn),15,0,41*,-6,31*,-1
Cc1ccc(Nc2nc(N/N=C\c3ccc4c(c3)OCO4)nc(N3CCOCC3)n2)cc1,-6,0,-1,-7,x,x
CCn1c(O)c(C(C#N)=C2N=c3ccccc3=N2)c2ccccc21,-3,1,1,0,x,x
O=C(Cc1cccs1)Nc1nnc(CCc2ccccc2)s1,-6,1,-3,0,x,x
CCN1CCN(c2ccc(S(=O)(=O)N3CCCCC3)cc2NC(=O)COc2ccc(F)cc2Cl)CC1,11,1,56*,-6,53*,-4
CCOC(=O)C1=C(COC(=O)/C=C/c2ccc(OC)cc2)NC(=O)NC1C (stereo not drawn),-7,x,-2,3,x,x
O=S(=O)(NCC1CCCO1)c1cc(Cl)ccc1Cl (stereo not drawn),-4,0,-3,0,x,x
Cc1cc(C)n2nc(CNS(=O)(=O)c3ccc(CC(C)C)cc3)nc2n1,-5,0,-1,0,x,x
Cc1ccc(S(=O)(=O)Cc2ccc(C(=O)N3CCc4ccccc4C3)o2)cc1,11,1,41*,1,34*,-3
CCOC(=O)C1CCCCN1C(=O)c1oc2c(Cl)cc(C)cc2c1C (stereo not drawn),9,0,7,-2,x,x
O=C(Nc1ccc(-c2cn3ccsc3n2)cc1)C1CC1,-2,0,77*,-7,10,-1
C=CCOc1ccc(C(c2c(C(=O)O)[nH]c3ccccc23)c2c(C(=O)O)[nH]c3ccccc23)cc1,24,0,55*,0,41*,-3
Cc1ccc(C2CC(c3cccs3)=NN2C(=O)CCl)cc1 (stereo not drawn),-8,0,-3,-6,x,x
COc1cc2c(cc1OC)/C(=C/C(=O)c1ccc(C)cc1)NCC2,-2,0,-1,1,x,x
Cc1cccc(C(=O)N2CCCC(N3CCN(Cc4ccc5c(c4)OCO5)CC3)C2)n1 (stereo not drawn),-5,0,-5,0,x,x
CC1CCN(S(=O)(=O)c2nnc(NC(=O)c3cccc(Cl)c3)s2)CC1,-12,0,-7,-7,x,x
CCN(CC)c1ccc(/C=C/c2cccc[n+]2C)c(OC)c1,-13,0,37,-4,x,x
CC(C)(C)C(=O)/C=C/c1ccc(Oc2ccccc2)cc1,x,-2,x,x,x,x
CC(C)(C)N(NC(=O)Nc1ccc(F)cc1)C(=O)c1ccccc1,-8,0,0,0,x,x
CCCCc1c(CCC)c(=N)c2ccccc2n1C,25,-1,42*,-6,83*,4
CC(C)C(=O)N1CCN(c2ccc([N+](=O)[O-])cc2Cl)CC1,15,0,55*,-2,17*,-2
CC(=O)N(c1ccccc1C)C1CCCC1,-5,0,-6,1,x,x
CC[n+]1ccc(/C=C/c2c[nH]c3ccccc23)cc1,2,0,48*,-4,64*,-8
N#Cc1ccccc1OCC(=O)N(C1CCCCC1)C1CCS(=O)(=O)C1 (stereo not drawn),-3,0,2,0,x,x
SMILES,APOBEC3G inh,Bfl-1 A1 inh,A3A deaminase,MIN6 prolif,APOBEC3A confirm,UDG A3A counter
Cc1cccc(NC(=O)CSc2ccc(C(N)=O)cc2[N+](=O)[O-])c1C,23,0,44*,0,6,x
CCOc1ccc(N(CC(=O)N/N=C/c2ccc(OC(C)C)cc2)S(C)(=O)=O)cc1,9,-1,52*,-1,26,x
Cn1c(CCC(=O)Nc2cc(S(C)(=O)=O)ccc2Cl)nc2cc(S(=O)(=O)N3CCOCC3)ccc21,26,1,74*,-5,76*,3
COC(=O)c1ccc(NCC(=O)Nc2cc(C)cc(C)c2)cc1,18,1,50*,0,1,x
Cc1c(NC(=O)c2ccc(N3CCCC3)c([N+](=O)[O-])c2)cccc1-c1nc2ccccc2s1,2,0,4,-3,x,x
CC(=O)c1ccc(N2CCN(C(=O)c3cc(-c4ccncc4)nc4ccc(Cl)cc34)CC2)cc1,-8,0,-1,-6,x,x
CN(C(=O)COC(=O)CSc1cc(Cl)ccc1Cl)c1c(N)n(Cc2ccccc2)c(=O)[nH]c1=O,8,0,41*,-5,-1,x
Cc1ccc(NC(=O)CSCC(=O)N2CCCc3ccccc32)cc1,-8,0,9,4,x,x
C=CCOc1ccc(C(=O)Nc2ccccc2C(=O)NCc2cccnc2)cc1,5,1,43*,-1,34*,-1
CC(Oc1ccc(F)cc1)C(=O)Nc1cc(S(=O)(=O)N2CCCCC2)ccc1N1CCOCC1 (stereo not drawn),4,1,42*,-4,3,x
O=C1CN=C(Nc2ccccc2Cl)N1Cc1ccc2c(c1)OCO2,-1,1,96*,-4,-6,9
COC(=O)C(C)N1C(=O)S/C(=C\c2ccc(-c3ccc(C(=O)O)cc3C)o2)C1=O (stereo not drawn),12,-1,51*,-3,62*,-2
O=C(N/N=C/c1ccc2c(c1)OCO2)c1ccc(COCC(F)(F)C(F)F)cc1,-6,0,98*,0,-1,-2
Cc1ccc2c(c1)N(CCC(=O)NCc1ccco1)C(=O)CO2,-6,0,-1,-3,x,x
CCn1c(CNC(=O)c2ccco2)nnc1SCC(=O)c1ccc(F)cc1,-6,0,-2,-2,x,x
Cc1ccc(C)c(NC(=O)c2ncn[nH]2)c1,12,0,45*,-3,41*,-1
O=C(c1ccc(=O)oc1)N1CCOCC1,29,0,95*,0,84*,x
CC(=O)NC(Cc1cccc(C)c1)C(=O)NC1CCN(S(=O)(=O)c2ccccc2)CC1 (stereo not drawn),1,0,-5,4,x,x
COc1cc(/C=C/c2cccc[n+]2C)ccc1OCC(=O)Nc1ccccc1C,23,0,82*,0,72*,0
O=C(O)c1cccc(-c2ccc(/C=C3/SC(=Nc4ccccc4)N(Cc4cccnc4)C3=O)o2)c1,20,0,52*,-7,33*,2
CCc1noc(C)c1C(=O)Nc1cc(S(=O)(=O)N2CCOCC2)ccc1N1CCN(CC)CC1,16,0,48*,-4,60*,0
CC(C)n1nc(C(=O)N2CCN(S(=O)(=O)c3cccs3)CC2)c2ccccc2c1=O,2,1,9,0,x,x
C[N+](C)(C)CCOC(=O)C1(c2ccccc2)CCCC1,16,1,60*,0,76*,-2
CN(Cc1ccccc1)C(=O)c1ncn(C)c1C(=O)N(C)Cc1ccccc1,14,-1,60*,-2,67*,5
C[N+]1(CC2COC3(CCCCC3)O2)CCCCC1 (stereo not drawn),25,0,68*,0,74*,-3
Cn1c(SCC(=O)Nc2ccc(C(N)=O)cc2)nnc1-c1cccs1,0,0,0,0,x,x
CC(CCc1ccccc1)NC(=O)CN1C(=O)NC2(CCCCC2C)C1=O (stereo not drawn),1,1,1,2,x,x
